Laboratory results reported in PubChem BioAssay.
“And” between values parts separate entries of the source, which are not always exact repeats. Identical values can stand only once. The source made the active and inactive calls.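 How the source made its calls, unless noted: active means compounds whose cell count with miR-34 switched on is under 0.7 times the count with it off; inactive means the rest.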

Experiments:
[1] = compounds altering viability of human ES cells (AID 493140; call rule not given here;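 further: cells exposed to compounds for four days before counting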); settings: human embryonic stem cell survival screen; stronger effect = higher value
[2] = viability loss with induced miR-34 in A549 – imaging, A549 dox-inducible miR-34, nuclei and caspase counts, primary screen (AID 1347080); settings: A549 miR-34 inducible, Hoechst nuclei count, 48 h
[3] = P. berghei load reduction in hepatocytes – cell-based, HepG2, luciferase luminescence, HepG2 viability, primary screen (AID 624349; in the data active means parasite load remaining mostly below about 12%, no sharp cut-off; inactive means mostly above about 10%;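 further: 100% = mean of DMSO negative control wells on the same plate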); settings: P. berghei liver stage in HepG2, luciferase luminescence, concentration not given here; parasite load remaining: stronger effect = lower value; viability: measured here: HepG2 viability without parasites
[4] = chitosan synthesis blockers in C. neoformans – flow cytometry, Cibacron Brilliant Red staining (AID 1347148; call rule not given here;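 further: compound exposure lasted three days at 37 degrees C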); settings: Cryptococcus neoformans chitosan, stronger effect = lower value; at 10 µM unless noted
[5] = stronger effect = lower value, cell number ratio, induced over uninduced
[6] = measured here: relative caspase fold change +Dox/-Dox
[7] = measured here: total cells with miR-34 induction, stronger effect = lower value
[8] = measured here: total cells without miR-34 induction

Compound | survival [1] | fold change [2, 5] | fold change [2, 6] | cell count [2, 7] | cell count [2, 8] | parasite load remaining [3] | viability [3] | fold fluorescence [4]
CCCCCCCCCCCCCCCCOCC(CO)OC (stereo not drawn) | 85.4 (inactive) | 1.02 (inactive) | 1.45 | 5930 | 5790 | – | – | –
CNS(=O)(=O)c1ccc(NC(=O)c2ccccc2C(=O)O)cc1 (tested in a mixture with another compound) | – | 0.903 (inactive) | 3.2 | 11500 | 12700 | 59.7% (inactive) | 106% | –
COc1c2ccoc2nc2c(OC)c(OC[C@@H](O)C(C)(C)O)ccc12 | – | 0.816 (inactive) | 1.39 | 8040 | 9850 | 153% (inactive) | 90.5% | –
CC(C)(C)n1nc(Cc2cccc3ccccc23)c2c(N)ncnc21 | – | 1.05 (inactive) | 1.15 | 5260 | 5010 | 40.9% (inactive) | 75% | –
COC(=O)[C@@H]1CC(=O)O[C@H](C)C/C=C/C=C/[C@H](O)[C@H](C)C[C@H](CC=O)[C@H](OC2O[C@H](C)[C@@H](OC3C[C@@](C)(O)[C@@H](OC(=O)CC(C)C)[C@H](C)O3)[C@H](N(C)C)[C@H]2O)[C@H]1OC (stereo partly drawn) | – | 0.948 (inactive) | 3.35 | 11900 | 12600 | 340% (inactive) | 138% | –
Clc1cnccn1 | 4.25 (inactive) | 0.949 (inactive) | 0.524 | 9270 | 9770 | 81.6% (inactive) | 71.5% | –
Nc1ncnc2c1ncn2C1O[C@H](CO)[C@@H](O)[C@@H]1O (stereo partly drawn) | – | 0.85 (inactive) | 1.24 | 7580 | 8920 | 68.6% (inactive) | 95.5% | –
CCCCCCCCCCCCC(O)C(=O)O (stereo not drawn) | 71.7 (inactive) | 0.965 (inactive) and 0.989 (inactive) | 1.1 and 0.875 | 6110 and 6000 | 6330 and 6060 | – | – | –
CCC(=O)O[C@H]1CCC2C3CCc4cc(O)ccc4C3CC[C@@]21C (stereo partly drawn) | – | 0.912 (inactive) | 2.49 | 10500 | 11500 | 105% (inactive) and 44.5% (inactive) | 66.4% and 92.8% | –
CO[C@H]1C[C@H](O[C@H]2[C@H](C)[C@@H](OC3O[C@H](C)C[C@H](N(C)C)[C@H]3OC(C)=O)[C@@H](C)C[C@]3(CO3)C(=O)[C@H](C)[C@@H](OC(C)=O)[C@@H](C)[C@@H](C)OC(=O)[C@@H]2C)O[C@@H](C)[C@@H]1OC(C)=O (stereo partly drawn) | – | 0.885 (inactive) | 2.77 | 11900 | 13400 | 45.4% (inactive) and 43.2% (inactive) | 71.3% and 92% | –
C[N+]1(C)CCC[C@H]1C(=O)[O-] | 11.7 (inactive) | 0.876 (inactive) | 1.44 | 8860 | 10100 | 174% (inactive) and 67% (inactive) | 106% and 78.6% | –
CCC(=O)OC1(C(=O)CCl)[C@@H](C)C[C@H]2[C@@H]3CCC4=CC(=O)C=C[C@]4(C)[C@@]3(F)[C@@H](O)C[C@@]21C (stereo partly drawn) | 2.5 (inactive) | 0.789 (inactive) | 1.5 | 5850 | 7420 | 141% (inactive) | 94.7% | –
CCCCCCCCCCCCCCCC(=O)NCCc1ccc(O)c(O)c1 | 69.7 (inactive) | 0.93 (inactive) | 0.624 | 5560 | 5980 | – | – | –
CCCCC[C@H](O)/C=C/[C@@H]1[C@H]2C/C(=C/CCCC(=O)O)O[C@H]2C[C@H]1O | 102 (inactive) | 1.05 (inactive) | 1.16 and 1.02 | 6320 and 6530 | 6040 and 6220 | – | – | –
COc1ccc2c3c([nH]c2c1)[C@H]1C[C@H]2[C@H](C[C@@H](O)[C@H](OC)[C@H]2C(=O)O)CN1CC3 | 7.42 (inactive) | 0.96 (inactive) | 0.581 | 9000 | 9370 | 113% (inactive) | 75.4% | –
CCCCCCCCCCCCCCC[C@@H](O)[C@@H](N)CO | 56.7 (inactive) | 0.968 (inactive) | 1.46 | 5120 | 5290 | – | – | –
COc1ccc(CC(C)(N)C(=O)O)cc1OC (stereo not drawn) | 17 (inactive) | 0.962 (inactive) | 0.938 | 9190 | 9550 | 64.7% (inactive) | 74.8% | –

Compound | survival [1] | fold change [2, 5] | fold change [2, 6] | cell count [2, 7] | cell count [2, 8] | parasite load remaining [3] | viability [3] | fold fluorescence [4]
CCCCCC(=O)CC[C@@H]1[C@@H](C/C=C\CCCC(=O)O)[C@@H](O)C[C@H]1O | 82.4 (inactive) | 0.925 (inactive) | 1.4 | 5510 | 5950 | – | – | –
CC12CCC3c4ccc(OC(=O)c5ccccc5)cc4CCC3C1CCC2O (stereo not drawn) | – | 0.833 (inactive) | 2.66 | 9690 | 11600 | 35.5% (inactive) | 95.7% | –
C[C@H]1c2cccc(O)c2C(O)=C2C(=O)C3(O)C(O)=C(C(N)=O)C(=O)[C@@H](N(C)C)[C@@H]3[C@@H](O)[C@@H]21 (stereo partly drawn) | 3.25 (inactive) | 0.641 (active) | 1.76 | 4060 | 6330 | 62.9% (inactive) | 97.2% | –
CN(C)c1ccc(O)c2c1CC1CC3[C@@H](N(C)C)C(=O)C(C(N)=O)=C(O)[C@]3(O)C(=O)C1=C2O (stereo partly drawn) | – | 0.679 (active) | 1.3 | 3880 | 5720 | 53.7% (inactive) | 42.6% | –
CCC(NC(C)C)C(O)c1ccc(O)c2[nH]c(=O)ccc12 (stereo not drawn) | – | 0.908 (inactive) | 1.47 | 11700 | 12900 | 40.1% (inactive) | 98.2% | –
CCCCCCCC/C=C\CCCCCCCCOC[C@H](COP(=O)([O-])OCC[N+](C)(C)C)OC(C)=O | 95.4 (inactive) | 0.905 (inactive) | 1.27 | 6070 | 6700 | – | – | –
CCOC(=O)[C@H](CCc1ccccc1)N[C@@H](C)C(=O)N1C(C(=O)O)C[C@@H]2CCC[C@@H]21 (stereo partly drawn) | 13.5 (inactive) | 0.971 (inactive) | 0.659 | 9850 | 10100 | 66.3% (inactive) | 72.7% | –
CCCCC/C=C\C[C@@H](O)/C=C/C=C/C=C\[C@@H](O)CCCC(=O)O | 102 (inactive) | 0.993 (inactive) | 1.34 | 6200 | 6240 | – | – | –
CC1(C)S[C@@H]2[C@H](NC(=O)[C@H](N)c3ccccc3)C(=O)N2[C@H]1C(=O)OC1OC(=O)c2ccccc21 (stereo partly drawn) | 7.92 (inactive) | 0.95 (inactive) | 0.554 | 8670 | 9130 | 114% (inactive) | 77.4% | –
CCOC(=O)Oc1c(OC)cc(C(=O)O[C@@H]2C[C@@H]3CN4CCc5c([nH]c6cc(OC)ccc56)[C@H]4C[C@@H]3[C@H](C(=O)OC)[C@H]2OC)cc1OC | – | 0.795 (inactive) | 2.41 | 6440 | 8100 | -14.9% (active) | 98.5% | –
CCC(C)[C@H]1O[C@]2(CC[C@@H]1C)C[C@@H]1C[C@@H](C/C=C(\C)[C@@H](OC3C[C@H](OC)C(O[C@H]4C[C@H](OC)[C@@H](O)[C@H](C)O4)[C@H](C)O3)[C@@H](C)/C=C/C=C3\CO[C@@H]4[C@H](O)C(C)=C[C@@H](C(=O)O1)[C@]34O)O2 (stereo partly drawn) | – | 1.04 (inactive) | 1.61 | 4770 | 4580 | 54.4% (inactive) | 90.4% | –
O=C(O)CCC/C=C\C[C@H]1[C@H](/C=C/[C@H](O)COc2cccc(C(F)(F)F)c2)[C@@H](O)C[C@H]1O | – | – | – | – | – | – | – | 4.62 (inactive)
CCCCC[C@@H](O)CC[C@H]1[C@H](CCCCCCC(=O)O)C(=O)C[C@@H]1O | – | – | – | – | – | – | – | 5.11 (inactive)
CO[C@H]1CC(O[C@@H]2/C(C)=C/C[C@@H]3C[C@@H](C[C@]4(CC[C@H](C)[C@@H](C5CCCCC5)O4)O3)OC(=O)[C@@H]3C=C(C)/C(=N/O)[C@H]4OC/C(=C\C=C\[C@@H]2C)[C@]43O)O[C@@H](C)C1O (stereo partly drawn) | – | 0.877 (inactive) | 3.74 | 9710 | 11100 | 170% (inactive) and 47% (inactive) | 86.8% and 106% | –
CC(=O)[C@@H]1[C@@H](C#N)C[C@@H]2[C@H]3CC=C4C[C@H](O)CC[C@@]4(C)[C@@H]3CC[C@]21C | – | – | – | – | – | – | – | 3.64 [at 146.4 µM] (inactive)
CC(=O)OCC(=O)[C@@]1(O)CC[C@H]2[C@@H]3CCC4=CC(=O)CC[C@]4(C)C3(F)C(=O)C[C@@]21C (stereo partly drawn) | – | 0.875 (inactive) | 1.05 | 6080 | 6960 | 49% (inactive) | 46.2% | –
